Laboratory results taken from PubChem BioAssay (NCI).
This is part of a sample that, as a whole, favours compounds with a hit. Of some 79,000 tested, about 15% had one in any assay. Activity calls are given as the source filed them. No stated cut-off is given here; in the data, active means growth inhibition above about 70%; inactive means the rest.

Columns and labels:
[1] = NCI Yeast Anticancer Drug Screen. Data for the rad52 strain (AID 147);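 further: 0% = growth of vehicle-treated control cultures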; settings: S. cerevisiae rad52 mutant growth inhibition, active compounds read high
Outline: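 Yeast strain carrying a DNA damage repair alteration was exposed to test compounds. Growth inhibition was measured relative to vehicle-treated controls.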

[2] = NCI Yeast Anticancer Drug Screen. Data for the wt1 strain (AID 149);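 further: 0% = growth of vehicle-treated wt1 cultures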; settings: S. cerevisiae wt1 strain (SPY 50644) growth inhibition, active compounds read high
Outline: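 Measured: growth of wt1 yeast under compound versus vehicle treatment, reported as inhibition.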

[3] = NCI Yeast Anticancer Drug Screen. Data for the rad50EPP+ strain (AID 151);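 further: 0% = growth of vehicle-treated control cultures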; settings: S. cerevisiae rad50 mutant strain, active compounds read high
Outline: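 Yeast strain carrying rad50 alteration (rad50EPP+) exposed to compounds; growth inhibition measured relative to vehicle-treated controls.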

[4] = NCI Yeast Anticancer Drug Screen. Data for the mgt1 strain (AID 153); settings: S. cerevisiae mgt1 mutant growth inhibition, active compounds read high
Outline: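 Yeast mgt1 strain (DNA repair/cell-cycle alteration panel) exposed to compounds; growth inhibition measured relative to vehicle-treated controls.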

[5] = NCI Yeast Anticancer Drug Screen. Data for the rad50 strain (AID 155);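 further: 0% = growth of vehicle-only cultures of the same strain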; settings: S. cerevisiae rad50 strain growth inhibition, active compounds read high
Outline: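 Growth of the mutant yeast was measured after compound exposure and referenced to vehicle-treated cultures.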

[6] = NCI Yeast Anticancer Drug Screen. Data for the mec2-1 strain (AID 157); settings: S. cerevisiae mec2-1 strain, active compounds read high
Outline: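 mec2-1 yeast strain, carrying an alteration in DNA damage repair or cell cycle control, was exposed to compounds; growth inhibition was measured relative to vehicle-treated controls.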

[7] = NCI Yeast Anticancer Drug Screen. Data for the rad14 strain (AID 159);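 further: 0% = growth of vehicle-treated control cultures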; settings: S. cerevisiae rad14 strain growth inhibition, active compounds read high
Outline: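 Here, inhibition of yeast growth was measured after compound exposure, using a strain with a genetic defect in DNA damage repair and vehicle-treated cultures as the reference.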

[8] = NCI Yeast Anticancer Drug Screen. Data for the sgs1 mgt1 strain (AID 161);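 further: 0% = growth of cultures given vehicle only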; settings: S. cerevisiae sgs1 mgt1 strain, active compounds read high
Outline: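 Percent growth inhibition was derived by comparing compound-exposed mutant yeast with vehicle-exposed cultures. The strain carries alterations in DNA damage repair.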

[9] = NCI Yeast Anticancer Drug Screen. Data for the CLN2oe strain (AID 163);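 further: 0% = growth of vehicle-only control cultures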; settings: S. cerevisiae CLN2oe strain, active compounds read high
Outline: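 Yeast cells carrying a defined cell-cycle control alteration were exposed to test compounds. Growth inhibition was scored against vehicle-treated control cultures.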

[10] = NCI Yeast Anticancer Drug Screen. Data for the cln2 rad14 strain (AID 165);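 further: 0% = growth equal to vehicle treated cultures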; settings: S. cerevisiae cln2 rad14 strain, active compounds read high
Outline: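 Yeast carrying cln2 and rad14 alterations (cell cycle control and DNA damage repair) were exposed to compounds. Growth inhibition was measured against vehicle-treated controls.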

[11] = NCI Yeast Anticancer Drug Screen. Data for the bub3 strain (AID 167); settings: S. cerevisiae bub3 mutant strain, active compounds read high
Outline: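 Whole-cell yeast assay. The mutant strain was incubated with compounds, and growth inhibition was determined by comparison with vehicle-treated cells.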

[12] = NCI Yeast Anticancer Drug Screen. Data for the wt2 strain (AID 169);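 further: 0% = growth of vehicle-treated yeast cultures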; settings: S. cerevisiae wt2 strain growth inhibition, active compounds read high
Outline: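 Yeast cells were exposed to test compounds, and growth inhibition was measured relative to vehicle-treated controls.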

[13] = NCI Yeast Anticancer Drug Screen. Data for the mlh1 strain (AID 171);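 further: 0% = growth of vehicle-treated control cultures of the same strain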; settings: S. cerevisiae mlh1 strain growth inhibition, active compounds read high
Outline: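 Yeast carrying a defined genetic alteration in DNA damage repair or cell cycle control were exposed to test compounds. Growth inhibition was measured relative to vehicle-treated controls.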

[14] = NCI Yeast Anticancer Drug Screen. Data for the sgs1 strain (AID 173);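 further: 0% = growth of vehicle-only control cultures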; settings: S. cerevisiae sgs1 mutant, active compounds read high
Outline: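 Yeast mutant strains carrying defined defects in DNA damage repair or cell cycle control were exposed to test compounds. Growth inhibition was scored against vehicle-treated controls.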

[15] = NCI Yeast Anticancer Drug Screen. Data for the mlh1 rad18 strain (AID 175); settings: S. cerevisiae mlh1 rad18 strain growth inhibition, active compounds read high
Outline: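 Growth inhibition of the yeast strain was measured after compound exposure and expressed relative to vehicle-treated controls. The strain carries defined defects in DNA damage repair.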

[16] = NCI Yeast Anticancer Drug Screen. Data for the rad18 strain (AID 177); settings: S. cerevisiae rad18 mutant growth inhibition, active compounds read high
Outline: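 Yeast carrying a defined DNA damage repair alteration were exposed to compounds. Growth inhibition was expressed relative to vehicle-treated controls.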

[17] = at 5.0 µM (retest, dose inferred, filed as 0.5)
[18] = at 50.0 µM (retest, dose inferred, filed as 5.0)

Measured: growth inhibition

CC(C)OC(=O)c1ccc(CCc2cc(O)c(Br)cc2O)cc1
inactive: [1]; at 1.2 µM 37% | [1]; at 3.7 µM 50% | [1]; at 11.0 µM 56% | [1]; at 33.0 µM 53% | [2]; at 1.2 µM 26% | [2]; at 3.7 µM 33% | [2]; at 11.0 µM 45% | [2]; at 33.0 µM 27% | [3]; at 1.2 µM 66% | [4]; at 1.2 µM 55% | [5]; at 1.2 µM 34% | [5]; at 3.7 µM 49% | [5]; [17] 27% | [5]; at 11.0 µM 66% | [6]; at 1.2 µM 6% | [6]; at 3.7 µM 20% | [6]; [17] 42% | [6]; at 11.0 µM 30% | [6]; at 33.0 µM 32% | [7]; at 1.2 µM 43% | [7]; at 3.7 µM 53% | [8]; [17] 31% | [9]; at 1.2 µM -5% | [9]; at 3.7 µM 19% | [9]; at 11.0 µM 53% | [10]; [17] 1% | [11]; at 1.2 µM 22% | [11]; at 3.7 µM 22% | [11]; [17] 4% | [11]; at 11.0 µM 52% | [12]; at 1.2 µM 18% | [12]; at 3.7 µM 39% | [13]; at 1.2 µM 55% | [14]; at 1.2 µM 47% | [14]; at 3.7 µM 60% | [14]; at 11.0 µM 58% | [14]; at 33.0 µM 61% | [15]; [17] 45% | [16]; at 1.2 µM 20% | [16]; at 3.7 µM 24% | [16]; at 11.0 µM 59%
active: [1]; at 100.0 µM 79% | [2]; at 100.0 µM 98% | [3]; at 3.7 µM 80% | [3]; at 11.0 µM 94% | [3]; at 33.0 µM 97% | [3]; at 100.0 µM 94% | [4]; at 3.7 µM 70% | [4]; at 11.0 µM 71% | [4]; at 33.0 µM 72% | [4]; at 100.0 µM 94% | [5]; at 33.0 µM 98% | [5]; [18] 99% | [5]; at 50.0 µM 86.2% | [5]; at 100.0 µM 97% | [6]; [18] 99% | [6]; at 50.0 µM 91.2% | [6]; at 100.0 µM 87% | [7]; at 11.0 µM 75% | [7]; at 33.0 µM 96% | [7]; at 100.0 µM 92% | [8]; [18] 98% | [8]; at 50.0 µM 88.5% | [9]; at 33.0 µM 92% | [9]; at 100.0 µM 95% | [10]; [18] 96% | [10]; at 50.0 µM 91.8% | [11]; at 33.0 µM 98% | [11]; [18] 91% | [11]; at 50.0 µM 88.9% | [11]; at 100.0 µM 92% | [12]; at 11.0 µM 95% | [12]; at 33.0 µM 98% | [12]; at 100.0 µM 95% | [13]; at 3.7 µM 70% | [13]; at 11.0 µM 71% | [13]; at 33.0 µM 72% | [13]; at 100.0 µM 94% | [14]; at 100.0 µM 95% | [15]; [18] 99% | [15]; at 50.0 µM 85.2% | [16]; at 33.0 µM 96% | [16]; at 100.0 µM 93%
